Laboratory results taken from the supplement of paper PMC6555819.

What was measured:
Test in all cases: PBM binding z-score (relative to random genomic background probes); higher = stronger binding; sequences stand for … in GC…GCGATTGACAGCGTAGAATGAAGG
[1] = test system: RARb homodimer (NR concentration 270 nM)
Outline: (§1)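 Custom Agilent 4×180K protein-binding microarrays carried double-stranded probes, each with a 34-nt variable region. These regions held direct-repeat seeds, single-nucleotide variants, half-site ablations and random human genomic background sequences. Ligand-free nuclear receptor dimers were incubated on the arrays for 1 h, antibodies against each partner (one per run) detected binding, and scanned fluorescence was regression-normalized. Binding z-scores take the random background probes as reference.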

[2] = test system: RARg:RXRa (NR concentration 270 nM, RXRa partner concentration 90 nM)
Outline: as §1

[3] = test system: RARg homodimer (NR concentration 270 nM)
Outline: as §1

[4] = test system: RXRa DBDmut IVT, anti-RXR (DBD mutation: RXRa K156A/R161A, NR concentration 90 nM)
Outline: as §1

[5] = test system: RXRa homodimer (NR concentration 180 nM)
Outline: as §1

[6] = test system: THRa:RXRa (NR concentration 90 nM, RXRa partner concentration 90 nM)
Outline: as §1

[7] = test system: THRa homodimer (NR concentration 90 nM)
Outline: as §1

[8] = test system: VDR homodimer (NR concentration 270 nM)
Outline: as §1

Row | Sequence | PBM binding z-score [1] | PBM binding z-score [2] | PBM binding z-score [3] | PBM binding z-score [4] | PBM binding z-score [5] | PBM binding z-score [6] | PBM binding z-score [7] | PBM binding z-score [8]
1 | ACAGACAGGTGAGTGAAGGTAAGTCAGCTGGACG | 0.373 | 0.45 | 0.335 | -0.68 | 0.274 | 1.03 | -0.473 | -0.657
2 | ACAGACAGGTGATGAAGGTAACTCACGCTATCAT | 0.275 | 0.28 | 0.546 | -0.0205 | 0.483 | 0.491 | -0.113 | 0.0793
3 | TCTATTAGTTGATTAGGGTAACCGAAACAGCGGA | 0.423 | 0.525 | 0.53 | 1.03 | 0.666 | 1.61 | 0.861 | 0.517
4 | CCTCGGAGAACAGAAGGTCAGAGCTGTCCGCTTT | 2.93 | 2.11 | 1.99 | 0.355 | 2.01 | 1.77 | -0.175 | 0.014
5 | ACAGACTGGTGAGTGAAGGTAACTCAGCTGGACG | -0.42 | -0.303 | -0.112 | -0.514 | -0.182 | 0.0338 | -0.517 | -0.299
6 | TTGCCAAGGTGAGCTGAGGTCGTTGATCCAACTC | 1.42 | 1.02 | 0.784 | -0.052 | 0.78 | 4.62 | 2.03 | 1.75
7 | AGAATAAGGTTATTAAGATCAGGGAATTGCGGTC | 1.1 | 1.39 | 1.13 | 1.47 | 1.58 | 2.42 | 0.933 | 0.967
